{"source": "PubChem BioAssay AID2283304", "about": "(EPA ToxCast)", "note": "Results filed as inconclusive are left out. Active and inactive are the calls of the source. How the source made its calls: active means hit-call score of the fitted dose curve at least 0.9, where 1 is the maximum; inconclusive means response in the unintended direction; inactive means score below 0.9."}
{"target": "rat Galanin Receptor, Galr1 (gene 50577) (UniProt Q62805)", "sequence (Q62805 whole entry, looked up)": "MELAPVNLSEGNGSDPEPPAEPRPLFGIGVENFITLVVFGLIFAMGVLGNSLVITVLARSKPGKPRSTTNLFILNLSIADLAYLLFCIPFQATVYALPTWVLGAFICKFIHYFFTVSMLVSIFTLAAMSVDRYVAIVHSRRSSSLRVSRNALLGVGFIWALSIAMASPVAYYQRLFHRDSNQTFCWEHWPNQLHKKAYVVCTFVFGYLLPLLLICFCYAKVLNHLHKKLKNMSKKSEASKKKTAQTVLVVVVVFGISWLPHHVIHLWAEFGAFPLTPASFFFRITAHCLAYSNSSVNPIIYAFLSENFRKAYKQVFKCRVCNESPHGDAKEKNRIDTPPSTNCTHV", "experiment": "NVS_GPCR_rGalanin: NovaScreen (NVS) G Protein-Coupled Receptor Assay for rat Galanin Receptor", "method": "NVS_GPCR_rGalanin is a biochemical, single-readout assay that uses extracted gene-proteins from Rat brain membranes in a tissue-based cell-free assay. Measurements were taken 2 hours after chemical dosing in a 96-well plate.NVS_GPCR_rGalanin is one of one assay component(s) measured or calculated from the NVS_GPCR_rGalanin assay. It is designed to make measurements of radioligand binding, a form of binding reporter, as detected with scintillation counting signals by Filter-based radiodetection technology.Data from the assay component NVS_GPCR_rGalanin was analyzed into 1 assay endpoint. This assay endpoint, NVS_GPCR_rGalanin, was analyzed in the positive analysis fitting direction relative to DMSO as the negative control and baseline of activity. Using a type of binding reporter, loss-of-signal activity can be used to understand changes in the binding as they relate to the gene Galr1. Furthermore, this assay endpoint can be referred to as a primary readout, because the performed assay has only produced 1 assay endpoint. To generalize the intended target to other relatable targets, this assay endpoint is annotated to the gpcr intended target family, where the subfamily is rhodopsin-like receptor.\nBinding assays used specific radioligands (tritiated, iodinated) with non-radioactive competitive displacement ligands in agonist or antagonist protocols (as indicated) and various reference compounds and inhibitors to titrate specific binding to receptors and transporters. Most enzyme assays (CYPs, kinases, phosphatases, proteases, HDACs) used recombinant protein and specific substrates (fluorescence mostly, some colorimetric and radioactive) and inhibitors, followed by a biochemical separation of substrate and product. All assays for the biochemical HTS were initially run in duplicate at a single concentration (10 uM for CYP450 assays and 25 uM for all others). Assay-chemical combinations meeting a pre-defined threshold (e.g., 30% inhibition and other criteria defined below) were then run in singleton concentration-response format with maximum concentration of 20 uM for CYPs and 50 uM for all others. Each assay was run with positive and negative controls, and concurrent controls on every plate. The follow-up (secondary) screen tested active chemical-pairs in concentration series, as well as a few additional assays not tested in the primary screen, some selected negative inactives, and several cases re-run in the concentration series for confirmatory purposes."}
{"smiles": "CCN1CCC2(CC1)COc1cc3c(cc12)N(C(=O)c1ccc(-c2ccc(-c4nnc(C)o4)cc2C)cc1)CC3", "outcome": "inactive"}
{"smiles": "CC(C)(c1ccccc1)c1ccc(O)c(C(C)(C)c2ccccc2)c1", "outcome": "inactive"}
{"smiles": "Cc1cc(O)ccc1Cl", "outcome": "inactive"}
{"smiles": "Cc1cccc(C)c1O", "outcome": "inactive"}
{"smiles": "CC(C)NCC(O)c1ccc(O)c(O)c1", "note": "(stereo unspecified)", "outcome": "inactive"}
{"smiles": "CCC[CH2][Sn]([Cl])([CH2]CCC)[CH2]CCC", "AC50": "3.99 µM (active)"}
{"smiles": "O=c1ccc2ccccc2o1", "outcome": "inactive"}
{"smiles": "c1ccc2c(c1)-c1cccc3c1c-2cc1ccccc13", "outcome": "inactive"}
{"smiles": "O=C(O)C1C(C(=O)O)C2(Cl)C(Cl)=C(Cl)C1(Cl)C2(Cl)Cl", "note": "(stereo unspecified)", "outcome": "inactive"}
{"smiles": "CCCCc1ccc2c(n1)[C@@H](c1ccc(OC)cc1C[C@H](C)C(=O)O)[C@H](C(=O)O)[C@H]2c1ccc2c(c1)OCO2", "outcome": "inactive"}
{"smiles": "COS(C)(=O)=O", "outcome": "inactive"}
{"smiles": "CCCCCCCCCCO", "outcome": "inactive"}
{"smiles": "CCCCCCCCCCC", "outcome": "inactive"}
{"smiles": "CN(C)C(=O)Cl", "outcome": "inactive"}
{"smiles": "CC(C)=CCCC(C)=CC=O", "outcome": "inactive"}
{"smiles": "C=CCC1=C(C)C(OC(=O)C2C(C=C(C)C)C2(C)C)CC1=O", "note": "(stereo unspecified)", "outcome": "inactive"}
